Laboratory results: PubChem BioAssay (NCI)
About 79,000 compounds went through this panel and 15% of them were active in at least one assay; those are over-represented in the sample as a whole. Cut-off read from the data, not from the text of the source: active = growth inhibition above about 70%; inactive = the rest.

Tests used:
[1] = NCI Yeast Anticancer Drug Screen. Data for the rad50 strain (AID 155);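 note: 0% = growth of vehicle-only cultures of the same strain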; settings: S. cerevisiae rad50 strain growth inhibition; at 50.0 µM; hits give high values
Outline: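 Relative growth inhibition (compound vs vehicle) was measured in yeast with a defined repair-gene alteration.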

[2] = NCI Yeast Anticancer Drug Screen. Data for the mec2-1 strain (AID 157); settings: S. cerevisiae mec2-1 strain, at 50.0 µM, hits give high values
Outline: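 Test agents were screened against the mec2-1 yeast strain, with defined DNA repair or cell cycle alteration. Growth was scored as inhibition against vehicle-only controls.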

[3] = NCI Yeast Anticancer Drug Screen. Data for the sgs1 mgt1 strain (AID 161);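 note: 0% = growth of cultures given vehicle only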; settings: S. cerevisiae sgs1 mgt1 strain, at 50.0 µM, hits give high values
Outline: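 Inhibition of yeast growth, normalised to vehicle-treated controls, is reported for a strain bearing genetic alterations in DNA damage repair.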

[4] = NCI Yeast Anticancer Drug Screen. Data for the cln2 rad14 strain (AID 165);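 note: 0% = growth equal to vehicle treated cultures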; settings: S. cerevisiae cln2 rad14 strain, at 50.0 µM, hits give high values
Outline: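 Growth of compound-exposed yeast (cln2 rad14 genotype) measured and expressed as inhibition relative to vehicle.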

[5] = NCI Yeast Anticancer Drug Screen. Data for the bub3 strain (AID 167); settings: S. cerevisiae bub3 mutant strain, at 50.0 µM, hits give high values
Outline: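 Screening used yeast with an engineered genetic alteration affecting cell cycle control. Compound-exposed cultures were compared with vehicle cultures, and reduced growth was taken as inhibition.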

[6] = NCI Yeast Anticancer Drug Screen. Data for the mlh1 rad18 strain (AID 175); settings: S. cerevisiae mlh1 rad18 strain growth inhibition; at 50.0 µM; hits give high values
Outline: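 In this whole-cell yeast screen, a strain with altered DNA damage repair is challenged with compound, and its growth is measured against matched vehicle-treated controls.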

Measured: growth inhibition

CCC[N+](CCC)=c1ccc2nc3c(C)cc(N(CC)CC)cc3sc-2c1
inactive: [1] -60.6% | [2] -6.45% | [3] -20.6% | [4] -126% | [5] -130% | [6] -39.2%

CC1CC(Cc2ccccc2CC2CC(C)OC2=O)C(=O)O1 (configuration not stated)
inactive: [1] 6.95% | [2] 12.6% | [3] -0.1% | [4] 10.8% | [5] 10.8% | [6] 22.9%

COC1C2CC3C4(CCC5C6(C)CCCC53C(C14)N(C)C6)CC21CCC23C4C=C5C6=C(CCC5(CC42)C3O1)C1(C)CC(C6)CN(C)C1 (configuration not stated)
inactive: [1] 33.6% | [2] 9.35% | [3] 22.9% | [4] 15.6% | [5] 18.5% | [6] 26.6%

CC1C/C(=C\c2ccccc2)C(=O)/C1=C/c1ccccc1 (configuration not stated)
inactive: [1] -3.6% | [2] 17.4% | [3] 7.3% | [4] -6.4% | [5] -2.75% | [6] -15.9%

Cc1nnc2n(c1=O)CCN2C
inactive: [1] -1.65% | [2] 0.1% | [3] 12.3% | [4] -4.4% | [5] 7.8% | [6] 26.2%

C=CCOC1OC(CS(=O)(=O)O)C(OC(C)=O)C(OC(C)=O)C1OC(C)=O (configuration not stated)
inactive: [1] 17.9% | [2] 4.2% | [3] -1.1% | [4] 21.6% | [5] -2.75% | [6] 15.9%

OCCCNc1nc2cc(Cl)ccc2o1
inactive: [1] 9.2% | [2] 22.6% | [3] 16.1% | [4] -31.1% | [5] 7.9% | [6] -14.9%

CCCCCCCCCCCCCCCCCN(C)C(=O)OCC
inactive: [1] 23.1% | [2] -62.5% | [3] -55.5% | [4] -114% | [5] -7.15% | [6] -30.8%

N#CCSCC(N)C(=O)O (configuration not stated)
inactive: [1] -11.1% | [2] -15.2% | [3] -1.1% | [4] -6.75% | [5] -19.6% | [6] -4.8%

COc1ccccc1C1OC(C)C(C)O1 (configuration not stated)
inactive: [1] -16.1% | [2] -10.7% | [3] -7.35% | [4] 5.5% | [5] -25.9% | [6] -16.3%

C=CCCCCCCCCC(=O)OCC(C)C
inactive: [1] 11.3% | [2] 22.4% | [3] 15.9% | [4] -27.2% | [5] -24.1% | [6] 17.4%

CC(C)(O)C(O)COc1c2c(cc3oc(=O)ccc13)OCO2 (configuration not stated)
inactive: [1] 26.3% | [2] 3.5% | [3] 18.9% | [4] -1.35% | [5] 31.9% | [6] 25.6%

O=C(CCl)OCc1ccc(Cl)cc1
inactive: [1] 4.5% | [2] 2.55% | [3] -3.75% | [4] -27.8% | [5] 1.25% | [6] -9.45%

C1CCC(CN2CCN(CC3CCCCO3)CC2)OC1 (configuration not stated)
inactive: [1] -2.4% | [2] -11.5% | [3] -1.05% | [4] -41.8% | [5] 0.25% | [6] 3.05%

CC(N=C(N)N)C(=O)O (configuration not stated)
inactive: [1] -11.9% | [2] 9.1% | [3] 0.15% | [4] -12.5% | [5] 5.3% | [6] 14%

O=C1CCCC/C1=C\c1ccc([N+](=O)[O-])cc1
inactive: [1] 28.4% | [2] 27.9% | [3] 29.4% | [4] 10.1% | [5] 21.8% | [6] 40.4%

CCC1(C#CCN2C(=O)c3ccccc3C2=O)C=CC2(CC1)OCCO2 (configuration not stated)
inactive: [1] 10.2% | [2] 18.2% | [3] 26.2% | [4] 0.6% | [5] 2.5% | [6] 48.9%

CCCC(=O)C1=CC(C(C)C)CCC1C (configuration not stated)
inactive: [1] 12.6% | [2] -4.4% | [3] -4.05% | [4] -12.2% | [5] 1.15% | [6] 1%

CC[O-].CC[O-].O=C1c2ccccc2C(=O)c2c(O)ccc([O-])c21.O=C1c2ccccc2C(=O)c2c(O)ccc([O-])c21.[Ti+4]
inactive: [1] -20.6% | [2] 1.75% | [3] -3.45% | [4] -4.3% | [5] -17.9% | [6] -14.8%

COc1cc2c(c(OC)c1OC)-c1ccc(S(=O)(=O)Cc3ccccc3)c(=O)cc1C(NC(C)=O)CC2 (configuration not stated)
inactive: [1] 34.5% | [2] 16.2% | [3] 9.8% | [4] -2.3% | [5] 1.25% | [6] 21.8%

Nc1cc(Cl)cc(S(=O)(=O)O)c1O
inactive: [1] 1.9% | [2] -0.05% | [3] -2.95% | [4] -65.9% | [5] 9.05% | [6] -13.9%

CN(C)S(=O)(=O)Cc1ccccc1
inactive: [1] 7.95% | [2] -6.65% | [3] -6.65% | [4] -73.5% | [5] 6.75% | [6] -7.1%

CCOC(=O)NC(=S)Nc1nonc1-c1ccccc1
inactive: [1] 1.35% | [2] 2% | [3] 36% | [4] -9.65% | [5] 15.6% | [6] 26.2%

CCc1c(Cc2[nH]c(Cc3[nH]c(C=O)c(C)c3CC)c(CC)c2CC)[nH]c(C=O)c1C
inactive: [1] 5.25% | [2] -7.5% | [3] -5.85% | [4] -45.9% | [5] -0.75% | [6] -8.75%

c1ccc(C2=NCCc3cc4c(cc32)OCO4)cc1
inactive: [1] 3.35% | [2] 0.7% | [3] 7.8% | [4] 10.1% | [5] 13.2% | [6] 9.4%

C=C1C(C2(C)C=CC(=O)OC3(C)COC(=O)CC32)C(OC=O)C(OC(=O)C(O)C(C)CC)C2(C)C(c3ccoc3)CC(OC(C)=O)C12O (configuration not stated)
inactive: [1] 7.9% | [2] -5.2% | [3] -4.65% | [4] -0.45% | [5] 16.3% | [6] -21.4%

O=C(CCC(=O)Nc1ccc(Cl)c(Cl)c1)CC(=O)c1ccc2ccccc2c1
inactive: [1] 22% | [2] 9.6% | [3] 2.45% | [4] 19.9% | [5] 2.2% | [6] -12.1%

Nc1ccc(S(=O)(=O)O)cc1
inactive: [1] -20.6% | [2] 3.85% | [3] 2.35% | [4] -29.3% | [5] -6.75% | [6] -2.55%

Cn1c(=O)c(C(=O)NC(=O)OCc2ccccc2)cn(CCSCCOC(=O)NCCCCCCNC(=O)OCCSCCn2cc(C(=O)NC(=O)OCc3ccccc3)c(=O)n(C)c2=O)c1=O
inactive: [1] -3.1% | [2] -21.1% | [3] -6.35% | [4] -0.95% | [5] -5.15% | [6] -16.5%

Nc1nc(CCC(=O)Nc2cccc(C(F)(F)F)c2)cc(-c2ccc3ccccc3c2)n1
inactive: [1] -8.3% | [2] -23.5% | [3] -77.7% | [4] -10.2% | [5] -5.5% | [6] -31.6%

CC(=O)OC/C=C(\C)CCC=C(C)C
inactive: [1] -21.6% | [2] -23.4% | [3] -12.2% | [4] -6.65% | [5] -0.55% | [6] -5.15%

CC(=O)O[C@@H]1C[C@H](C)CC(C)(C)C1
inactive: [1] 3.35% | [2] 5.75% | [3] -10.6% | [4] -3.7% | [5] 0.4% | [6] -3.1%

O=C(NNC(=S)Nc1ccccc1)C12CC3CC(CC(C3)C1)C2
inactive: [1] -12% | [2] 31.4% | [3] 29.8% | [4] 14.7% | [5] 35.5% | [6] 1.3%

CC1(C)S[C@@H]2[C@H](NC(=O)/C=C/c3ccccc3)C(=O)N2[C@H]1C(=O)O
inactive: [1] 15.3% | [2] 9.5% | [3] 9.2% | [4] 0.6% | [5] 25.6% | [6] -5.5%

CC1CCCCC[N+]1(C)CCO (configuration not stated)
inactive: [1] -8.5% | [2] -7.15% | [3] -6.25% | [4] -30.7% | [5] -7.85% | [6] -4.8%

O=C(CCN1C(=O)c2ccccc2C1=O)c1cnc(N2C(=O)c3ccccc3C2=O)[nH]1
inactive: [1] 15.6% | [2] -4.45% | [3] 11.4% | [4] -22.4% | [5] 18.9% | [6] 2.5%

CC(=O)NC(CCCCN)C(=O)NCc1ccccc1 (configuration not stated)
inactive: [1] -1.95% | [2] -12% | [3] -12.1% | [4] 11.1% | [5] -19% | [6] -20.4%

N#C/C(=C/C=C/c1ccccc1)c1ccc([N+](=O)[O-])cc1
inactive: [1] 22% | [2] 23.4% | [3] 24.8% | [4] -8.2% | [5] 36.5% | [6] 18.9%

Cn1nnc(CC[N+]2(C)CCOCC2)n1
inactive: [1] -3.35% | [2] 3.45% | [3] -3.35% | [4] -24.5% | [5] 6.05% | [6] 3.9%

COc1cc(/C=C/C(=O)N[C@@H]2C(=O)N3[C@@H]2SC(C)(C)[C@@H]3C(=O)O)ccc1O
inactive: [1] -7.45% | [2] -11.2% | [3] -7.9% | [4] -1.55% | [5] -15.2% | [6] 6.65%

CCCCCCCCCCCCCCCCOc1ccc(OCCCCCCCCCCCCCCC)cc1
inactive: [1] 42.2% | [2] -8.2% | [3] 31.6% | [4] -24.7% | [5] 5.35% | [6] -1.1%

CC(C)C1=CC23CCC4C(C)(C(=O)O)CCCC4(C)C2CC1C1C(=O)N(c2ccccc2)C(=O)C13 (configuration not stated)
inactive: [1] -7.45% | [2] -3.9% | [3] 1.55% | [4] 0.7% | [5] -40% | [6] 8.65%
